Assay outcomes: PubChem, National Center for Advancing Translational Sciences (NCATS)
Shown are actives, neighbours in structure and some others; about 19% of the full set was active somewhere.
HT1080 IDH1KD tx – HT-1080 IDH1 knockdown cell toxicity (counter line); HT-1080 IDH1 knockdown viability, ATP luminescence, 48 h; Potency, µM (highest dose often 46.1 µM), for the others: top-dose activity, negative = toxicity, most hits filed as cytotoxic; actives 2% (n = 360,000);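 further: 0% = DMSO wells and -100% = cell-free medium wells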
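Knockdown cells (IDH1KD HT-1080) received compounds 2 h after plating at 750 cells/well and were kept 48 h at 37 °C in 5% FBS RPMI. A CellTiter-Glo luminescence read gave % activity for curve fitting.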
KB-V1 MDR tox – KB-V1 MDR subline cytotoxicity; actives 3.4% (n = 400,000); KB-V1 MDR cells viability, CellTiter-Glo, 72 h; Potency, µM (top dose mostly 46.1 µM), actives largely listed as cytotoxic; AID 1347076; further: nearly all actives have a fitted effect of over 60% in size
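KB-V1, DMEM (no phenol red) + 10% FBS; cpd pin-transferred, titration series; 72 h, 37 degrees C; CellTiter-Glo, luminescence. Data normalized, curve-fit.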
DT40 TDP1 CPT – growth inhibition of DT40 Tdp1-/-;hTDP1 cells with camptothecin (screen for TDP1 inhibitors); actives 12% (n = 420,000); AID 686979; Potency, µM (titrated, usually from 46.2 µM), without a hit: at the top dose activity change, negative = growth inhibition, actives largely listed as inhibitors; chicken DT40 Tdp1-/-;hTDP1 cells + 20 nM CPT, ATP luminescence, 48 h; further: nearly all actives have a fitted effect of over 55% in size
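Cell growth measured by CellTiter-Glo luminescence after a minimum 48 h, 37 C compound exposure with 20 nM CPT in Tdp1-knockout DT40 cells stably expressing hTDP1, seeded 400/well; qHTS titration format.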
HT1080NT lethal – kills 2HG-producing HT-1080-NT fibrosarcoma cells. HT-1080-NT fibrosarcoma viability, CellTiter-Glo ATP luminescence, 48 h. Potency, µM (titrated, usually from 46.1 µM), for the others: at the top dose activity, negative = less viability, usual class: cytotoxic. actives 1.6% (n = 360,000). AID 686970;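 further: NT is the 2HG producing partner of a matched IDH1 knockdown line; 0% = DMSO-treated cells and -100% = media-only wells without cells; nearly all actives have a fitted effect of over 55% in size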
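Toxicity toward the 2HG-producing NT line was scored as %Activity, normalised to DMSO and no-cell wells, from CellTiter-Glo luminescence after 48 hours' treatment.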
KB-3-1 tox – KB-3-1 parental cell cytotoxicity; AID 1347075; actives 1.4% (n = 400,000); Potency, µM (series often up to 46.1 µM), usual class: cytotoxic; KB-3-1 viability, CellTiter-Glo ATP luminescence, 72 h; further: nearly all actives have a fitted effect of over 60% in size
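Cytotoxicity measured as CellTiter-Glo luminescence after 72 h at 37 C. Compound titrations were pinned onto drug-naive KB-3-1 parental adenocarcinoma cells grown in DMEM with 10% FBS, and normalized data fitted to concentration-response curves.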
TDP1 cell noCPT – qHTS for Inhibitors of human tyrosyl-DNA phosphodiesterase 1 (TDP1): qHTS in cells in absence of CPT; DT40 Tdp1-/- hTDP1 cells, no CPT, ATP luminescence, 48 h; Potency, µM (highest dose often 46.2 µM), without a hit: top-dose activity change, negative = growth inhibition, usual class: inhibitors; actives 15% (n = 420,000); AID 686978, 2013; further: nearly all actives have a fitted effect of over 55% in size
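Camptothecin absent (DMSO only). Human TDP1-complemented DT40 knockout cells, 400 cells/well, 37 °C for minimum 48 hr; ATP measured via CellTiter-Glo, 30 min dark incubation, luminescence.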
Numbers without * were called inactive; i = inactive; ? = inconclusive; nt = no result given. The call rests on the fitted dose curve; in most records, active means well fitted curve in the direction sought with a large enough effect; inconclusive means small, poorly fitted or top-dose-only effect, or another doubt; inactive means no such curve, though single readings can be large; an effect the other way counts as inactive or inconclusive. Unless noted, on the % scale 0 is the no-effect control and ±100 the full control effect; potency means the concentration at half of the fitted maximal effect.

SMILES | HT1080 IDH1KD tx | KB-V1 MDR tox | DT40 TDP1 CPT | HT1080NT lethal | KB-3-1 tox | TDP1 cell noCPT
O=C(C[C@H]1C[C@H](C(=O)N2CCCCC2)[C@@]2(CCc3ccccc3)c3[nH]c4cc(-c5ccco5)ccc4c3CCN2C1=O)NCc1ccco1 | -5.6% | i | ? | -7.8% | i | ?
COc1cc(NC(=O)c2ccc(OCc3c(C)noc3C)c(OC)c2)cc(OC)c1 | 0.0% | i | ? | 1.8% | i | 13µM*
CCCOC(=O)CCCCCCCCC(O)CN1CCCCC1 (configuration not stated) | 20.7% | i | -14.8% | 14.5% | i | -15.2%
O=C(Oc1c(CN2CCOCC2)cc(Cl)c2cccnc12)c1ccccc1 | 10.3µM* | ? | ? | ? | ? | ?
CCCSc1nnc2c(n1)OC(c1cccs1)Nc1ccc(Br)cc1-2 (configuration not stated) | nt | i | -8.7% | nt | i | -25.8%
Cc1ccccc1NC(=O)C1CCCN(c2nnc(N3CCCC3=O)s2)C1 (configuration not stated) | 6.3% | i | -7.1% | 19.7% | i | -6.6%
Cc1[nH]c2ccccc2c1/C=N/Nc1ccc([N+](=O)[O-])cc1 | ? | i | ? | 9.2µM* | i | ?
CCc1ccc2c(c1)-c1ccccc1S(=O)(=O)N2CC(=O)N1CCC(C)CC1 | nt | i | 16.4µM* | nt | i | 18.4µM*
Cc1cccc(NC(=O)Cn2cc(C(=O)C3CCCCC3)c3ccccc32)c1 | nt | i | ? | nt | i | ?
Cc1ccc(-n2nc(C(=O)Nc3ccc(C)c(F)c3)c3c4ccccc4n(C)c3c2=O)cc1 | nt | i | 2.7% | nt | i | 0.3%
CN(C)C(=O)c1cc(C(=O)c2ccccc2Cl)c[nH]1 | 19.7% | i | -0.5% | 7.1% | i | ?
CC(=O)c1ccc(NS(=O)(=O)c2cc3c(cc2C)N(C)CCO3)cc1 | 16.4µM* | i | 10.3µM* | ? | i | ?
COc1ccccc1NC(=O)c1cc2n(n1)C(C(F)(F)F)CC(c1ccc3c(c1)OCO3)N2 (configuration not stated) | -12.3% | i | 16.4µM* | -12.1% | i | 18.4µM*
N#Cc1c(N)nc2c(c1-c1cccs1)CCCC2 | -9.0% | i | -9.0% | 2.8% | i | -12.4%
C[C@H]1CCC[C@@]2(O[C@@H](CCO)C[C@@H](O)[C@@H]2O)O1 | 10.0% | i | 1.3% | 6.2% | i | -6.8%
CCCC(=O)NC(NC(=S)Nc1ccc(N=Nc2ccccc2)cc1)C(Cl)(Cl)Cl (configuration not stated) | 18.4µM* | 18.4µM* | 5.17µM* | ? | 14.6µM* | 5.17µM*
CN(C(=O)c1cccc(NC(=O)Cc2ccc(NC(=O)C3CCN(C(=O)c4ccccc4)CC3)cc2)c1)C1CCCCC1 | -23.9% | i | 23.1µM* | -4.8% | i | ?
COc1ccc(S(=O)(=O)Nc2c(O)ccc3ccccc23)cc1OC | -18.1% | i | ? | -17.9% | i | -24.8%
CCc1ccc(Sc2cc(C(=O)NCc3cccc(OC)c3)c3ccccc3n2)cc1 | nt | i | 16.4µM* | nt | i | ?
CCOC(=O)C1CCCN(C(=O)Cn2ncc3c([nH]c4ccc(C)cc43)c2=O)C1 (configuration not stated) | -5.0% | i | ? | -6.9% | i | ?
COc1ccc(C(=O)c2ccccc2CN2C(=O)c3ccccc3C2=O)cc1 | 4.9% | 16.4µM* | ? | -1.1% | i | -20.8%
Cc1ccccc1N(CC(=O)NCCSc1ccccn1)S(=O)(=O)c1ccccc1 | 9.6% | i | -5.0% | -1.8% | i | ?
CC1Sc2ccc(S(=O)(=O)N3CCC(C(=O)N(C)Cc4ccco4)CC3)cc2NC1=O (configuration not stated) | -19.6% | i | 14.6µM* | -22.9% | i | ?
CCN(CC)CCN(Cc1cc2ccc(C)cc2[nH]c1=O)C(=O)Nc1ccc(Cl)cc1 | 17.9% | i | ? | 2.7% | ? | ?
O=C(CCc1ccccc1)NNC(=O)Nc1ccc(Br)cc1 | 1.0% | i | -23.6% | 4.1% | i | -8.9%
SMILES | HT1080 IDH1KD tx | KB-V1 MDR tox | DT40 TDP1 CPT | HT1080NT lethal | KB-3-1 tox | TDP1 cell noCPT
CCN(CC)C(=O)[C@H]1CC(CC(=O)NCCC2=CCCCC2)C(=O)N2CCc3c([nH]c4ccccc34)[C@]12C (some centres not stated) | -10.7% | i | 23.1µM* | -1.4% | i | 23.1µM*
COC(=O)[C@@H]1C[C@]2(OC(=O)c3ccccc3)C=CC(=O)C[C@@H]2N1C(=O)OCc1ccccc1 | ? | i | 6.51µM* | ? | ? | 7.31µM*
Cc1n[nH]c(C)c1CCc1nc2c3ccccc3nc(SCC(=O)Nc3ccc(F)cc3)n2n1 | nt | i | 18.4µM* | nt | i | 29.1µM*
COc1c(Cl)cc(C(=O)Nc2cccnc2)cc1Cl | 18.4% | ? | -6.9% | 1.2% | i | -20.0%
COc1ccccc1OC(=O)c1ccc(SC)cc1OC | 0.2% | i | ? | -14.0% | i | -20.6%
COc1ccc(/C(N)=N/OC(=O)Cc2ccc(OC)c(OC)c2)cc1 | 15.7% | 8.2µM* | ? | ? | ? | ?
CCOc1ccc(-n2c(C)nc3cc(C(=O)NCC4CCCO4)ccc32)cc1 (configuration not stated) | 1.8% | i | -1.4% | 1.1% | i | -13.8%
O=C1C(Cl)=C(N2CCCCC2)C(=O)C(Cl)=C1c1cnc(N2CCCCC2)s1 | 16.4µM* | i | 0.92µM* | ? | 18.4µM* | 0.92µM*
O=C(c1cc(-c2ccccc2Cl)nc2ccccc12)N1CCC1 | 3.6% | ? | -28.1% | 1.0% | i | ?
COc1cc(Cl)c(NC(=O)CCc2nc3cccnc3n2-c2ccccc2)c(OC)c1 | nt | i | ? | nt | i | ?
CCC1CCCCN1C(=O)CSc1nnc(-c2ccc(OC)cc2)o1 (configuration not stated) | -2.7% | ? | ? | -1.2% | i | 20.6µM*
Cc1ccccc1NC(=S)NCCC(c1ccccc1)c1ccccc1 | ? | ? | ? | -18.5% | i | ?
CCC(c1nnnn1C(C)(C)CC)N(CCCO)Cc1cc2cc(C)cc(C)c2[nH]c1=O (configuration not stated) | -17.0% | i | ? | -7.4% | i | 20.6µM*
Cc1cccc(C)c1NC(=O)CSc1nc2ccccc2c2nc(CCc3c(C)n[nH]c3C)nn12 | nt | i | -17.1% | nt | i | -29.3%
